Most compounds without a hit are left out; they make up all but 9.2% or so of the library.
ELG1 genotoxic: inducers of genotoxicity in HEK293T ELG1-luciferase cells; Potency, µM (titrated, usually from 46 µM), inactives show at the highest dose activity change, positive = activation, most hits filed as activators; AID 504466; 330,000 compounds, 1.3% hits; HEK293T ELG1-luciferase reporter, luminescence, 16 h; further: % of control where 0% means no effect; nearly all actives have a fitted effect of over 60% in size
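Cells (2,000/well) expressing the ELG1-luciferase fusion are dosed by pin tool and kept 16 hr at 37 °C, 5% CO2. Signal comes from ONE-Glo luciferase reagent after 30 min at room temperature.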
ELG1 repair inh: inhibitors of ELG1-dependent DNA repair in HEK293T cells; HEK293T ELG1-luciferase reporter, luminescence, 16 h; DNA damage induced by 5-fluorouridine; Potency, µM (top dose mostly 46.1 µM), inactives show at the top dose activity change, negative = inhibition, usual class: inhibitors; 330,000 compounds, 2.3% hits; further: on the % scale 0 is the no-effect control and ±100 the full control effect; nearly all actives have a fitted effect of over 55% in size
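5-Fluorouridine DNA damage + compound/DMSO, 2,000 cells/well, 16 h, 37 °C/5% CO2. ONE-Glo, 30 min RT, luminescence. Readout = decrease in reporter signal.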
Rab9 promoter act: Rab9 promoter activation; Potency, µM (top dose mostly 9.22 µM), without a hit: at the highest dose activation, negative = inhibition, hits mostly activators; AID 485297; 320,000 compounds, 2.8% hits; Huh7 Rab9 promoter-luciferase reporter, luminescence, 24 h; further: % of control where 0% means no effect; nearly all actives have a fitted effect of over 60% in size
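Luciferase signal after 10 min detection reagent at ambient indicates Rab9 promoter upregulation; stably transfected Huh7 cells were treated 24 h with compound in DMSO at 37 °C, 5% CO2.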
FLuc modulator: inhibits or activates purified firefly luciferase, miR-21 counter-screen; 360,000 compounds, 6.9% hits; purified FLuc, Km substrates, luminescence inhibition; AID 588342; Potency, µM (doses to about 57.5 µM), for inactives: at the highest dose activity change, negative = inhibition, usual class: inhibitors; P08659;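 further: plate controls were vehicle for no effect and reference inhibitor for full effect; nearly all actives have a fitted effect of over 55% in size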
Target sequence (P08659 whole entry, looked up): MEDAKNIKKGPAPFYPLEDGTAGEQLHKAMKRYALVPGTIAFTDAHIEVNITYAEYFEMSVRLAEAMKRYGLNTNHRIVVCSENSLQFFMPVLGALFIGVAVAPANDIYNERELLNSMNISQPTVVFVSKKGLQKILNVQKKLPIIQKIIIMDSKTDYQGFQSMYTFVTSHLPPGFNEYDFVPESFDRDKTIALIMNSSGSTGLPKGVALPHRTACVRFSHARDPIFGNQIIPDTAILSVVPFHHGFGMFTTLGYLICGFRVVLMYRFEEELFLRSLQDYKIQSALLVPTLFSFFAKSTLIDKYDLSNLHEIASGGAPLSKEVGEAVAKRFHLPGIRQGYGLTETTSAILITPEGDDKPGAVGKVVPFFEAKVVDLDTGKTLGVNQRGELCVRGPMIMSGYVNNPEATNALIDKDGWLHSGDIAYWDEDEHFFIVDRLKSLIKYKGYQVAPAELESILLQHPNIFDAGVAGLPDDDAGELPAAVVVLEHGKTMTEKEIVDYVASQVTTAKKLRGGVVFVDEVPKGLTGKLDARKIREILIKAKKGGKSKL
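Biochemical qHTS of compounds, final roughly 60 µM downward over six points, against 10 nM purified firefly luciferase using Km concentrations of substrates (10 uM D-luciferin, 10 uM ATP) in Tris acetate pH 7.5 buffer; luminescence output.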
SMN2 splice up: increases expression of the SMN2 splice variant. AID 1458. Potency, µM (highest dose often 46.1 µM), without a hit: at the top dose activity change, positive = activation, hits mostly activators. HEK293 SMN2-luciferase splicing reporter, luminescence, 30-36 h. 210,000 compounds, 2.8% hits; further: % of control where 0% means no effect; nearly all actives have a fitted effect of over 55% in size
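HEK293 cells carry an SMN2 minigene-luciferase reporter in which exon 7 inclusion puts luciferase in frame. Cells were seeded at 2000 cells/well, attached for 10-12 hours, then exposed to compounds for 30-36 hours at 37C before ONE-Glo luminescence.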
NPC1 promoter act: activates the NPC1 promoter | Huh7 NPC1 promoter luciferase reporter, 24 h | Potency, µM (doses to about 9.22 µM), for the others: top-dose activation, hits mostly activators | 320,000 compounds, 2.4% hits; further: % of control where 0% means no effect; nearly all actives have a fitted effect of over 60% in size
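Luminescence from an NPC1 promoter-driven luciferase reporter in stably transfected Huh7 cells was measured after 24 h compound treatment at 37 °C, followed by 10 min ambient incubation with luciferase detection reagent.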
The depositor's hits bear a star. The call rests on the fitted dose curve; in most records, active means well fitted curve in the direction sought with a large enough effect; inconclusive means small, poorly fitted or top-dose-only effect, or another doubt; inactive means no such curve, though single readings can be large; an effect the other way counts as inactive or inconclusive. Potency means the concentration at half of the fitted maximal effect.

Results for COc1cc2nc(-c3ccccc3C)oc(=O)c2cc1OC ?
ELG1 genotoxic: -1.2%; ELG1 repair inh: 4.7%; Rab9 promoter act: -2.2%; FLuc modulator: inconclusive; NPC1 promoter act: -1.2%

What do the screens show for `Cc1cc(N/N=C/c2ccncc2)nc2ccccc12`?
ELG1 genotoxic: inconclusive; ELG1 repair inh: inconclusive; Rab9 promoter act: 2.82µM*; FLuc modulator: 10.7µM*; SMN2 splice up: 14.1µM*; NPC1 promoter act: inconclusive

What do the screens show for `Cc1cnn(-c2nc(-c3ccccc3)cc(-c3ccccc3)n2)c1`?
ELG1 genotoxic: -9.7%; ELG1 repair inh: 20.6µM*; Rab9 promoter act: -9.3%; FLuc modulator: 1.1%; NPC1 promoter act: -10.2%

Results for Cc1cc(C)n2nc(SCC(=O)N3CCC(C)CC3)nc2n1 ?
ELG1 genotoxic: 5.3%; ELG1 repair inh: 0.4%

How did C=CCc1c(C)nc2ccc(C(=O)OCC)cc2c1Cl do in these assays?
ELG1 genotoxic: 2.2%; ELG1 repair inh: inconclusive; Rab9 promoter act: 12.1%; FLuc modulator: 21.3µM*; NPC1 promoter act: 0.0%

How did Cc1ccc(C)c(Nc2nn3c(=O)c4cc5c(cc4nc3s2)OCO5)c1 do in these assays?
FLuc modulator: inconclusive; SMN2 splice up: 15.7%

Results for CC(=O)Nc1cccc(-c2csc(Nc3ccc(C)cn3)n2)c1 ?
ELG1 genotoxic: 1.84µM*; ELG1 repair inh: inconclusive; Rab9 promoter act: 0.891µM*; FLuc modulator: 0.426µM*; SMN2 splice up: 2.24µM*; NPC1 promoter act: 1µM*

How did CC(=O)Nc1ccc(C2=NNC(=NCC3CCCO3)SC2)cc1 (centres undefined) do in these assays?
ELG1 genotoxic: 2.4%; ELG1 repair inh: inconclusive; Rab9 promoter act: 16.4%; FLuc modulator: -19.5%; NPC1 promoter act: 10.8%

What do the screens show for `C/C(=N\NC(=O)CSCc1ccccc1Cl)c1cc(O)ccc1O`?
ELG1 genotoxic: inconclusive; ELG1 repair inh: 18.3µM*; Rab9 promoter act: -22.1%; FLuc modulator: 19µM*; NPC1 promoter act: -23.4%

Results for COc1ccc(N(CC(=O)N2CCN(c3cccc(C)c3C)CC2)S(=O)(=O)c2c(C)noc2C)cc1 ?
ELG1 genotoxic: -6.6%; ELG1 repair inh: -9.8%; Rab9 promoter act: 2.2%; FLuc modulator: 1.9%; SMN2 splice up: 1.0%; NPC1 promoter act: 0.6%

What do the screens show for `N#Cc1c(/N=C/c2cccs2)sc2c1CCC2`?
ELG1 genotoxic: 7.08µM*; ELG1 repair inh: inconclusive; Rab9 promoter act: 2µM*; FLuc modulator: 1.51µM*; SMN2 splice up: 17.8µM*; NPC1 promoter act: 3.16µM*

What do the screens show for `O=C(Nc1ccc(C(F)(F)F)cc1)c1ccccc1`?
ELG1 genotoxic: 17.9%; ELG1 repair inh: inconclusive; Rab9 promoter act: 2.51µM*; FLuc modulator: inconclusive; NPC1 promoter act: 2.82µM*

Results for O=C(Nc1ccc(OC(F)(F)F)cc1)c1cccc(-n2cnnn2)c1 ?
ELG1 genotoxic: -1.1%; ELG1 repair inh: -7.1%; Rab9 promoter act: -6.8%; FLuc modulator: 0.1%; NPC1 promoter act: -2.3%

What do the screens show for `C/C(=N\NC(=O)c1cc(-c2ccccc2C)nc2ccccc12)c1cccnc1`?
ELG1 genotoxic: 1.2%; ELG1 repair inh: 3.9%; Rab9 promoter act: 3.4%; FLuc modulator: 7.9%; NPC1 promoter act: 0.9%

What do the screens show for `C#CC(C)(C)NC(=O)c1ccc(-c2ccccc2F)cc1`?
ELG1 genotoxic: inconclusive; ELG1 repair inh: inconclusive; Rab9 promoter act: inconclusive; FLuc modulator: 19µM*; NPC1 promoter act: inconclusive

Results for Cc1ccccc1NC(=O)/C(=C/c1ccccc1)c1ccccc1 ?
ELG1 genotoxic: -3.1%; ELG1 repair inh: -13.3%; Rab9 promoter act: -5.2%; FLuc modulator: 2.3%; SMN2 splice up: -23.6%; NPC1 promoter act: -2.9%

Results for Cc1ccsc1C(=O)OC1CCOC1=O (centres undefined) ?
ELG1 genotoxic: -0.3%; ELG1 repair inh: 5.4%; Rab9 promoter act: -1.1%; FLuc modulator: 1.6%; SMN2 splice up: 25.1µM*; NPC1 promoter act: -2.0%

Results for CC1CN(CC(O)COC(c2ccc(Cl)cc2)c2ccc(Cl)cc2)CC(C)O1 (centres undefined) ?
ELG1 genotoxic: -1.5%; ELG1 repair inh: 18.4µM*; Rab9 promoter act: -3.4%; FLuc modulator: -7.7%; SMN2 splice up: -33.9%; NPC1 promoter act: 3.4%

How did Cc1ccccc1OCC(=O)Nc1cccc(S(=O)(=O)NC2=NCCC2)c1 do in these assays?
ELG1 genotoxic: 8.6%; ELG1 repair inh: inconclusive; Rab9 promoter act: 15.7%; FLuc modulator: 2.13µM*; NPC1 promoter act: 12.6%

How did CCN1CCN(Cc2ccc(OC)c(OCc3ccccc3)c2)CC1 do in these assays?
FLuc modulator: 3.2%; SMN2 splice up: 1.4%

What do the screens show for `CN1CCN(c2ncc3nc(CCc4ccccc4)c(=O)n(CCC#N)c3n2)CC1`?
SMN2 splice up: -16.0%

What do the screens show for `Cc1ccc(CN2C(=O)N/C(=C\c3ccc(N4CCOCC4)cc3)C2=O)cc1`?
ELG1 genotoxic: 13.9%; ELG1 repair inh: inconclusive; Rab9 promoter act: -4.8%; FLuc modulator: -19.3%; SMN2 splice up: inconclusive; NPC1 promoter act: -0.5%

How did N/C(=N\OC(=O)c1ccco1)c1cccc(Br)c1 do in these assays?
ELG1 genotoxic: 8.2µM*; ELG1 repair inh: inconclusive; Rab9 promoter act: 17.5%; FLuc modulator: 6.75µM*; SMN2 splice up: inconclusive; NPC1 promoter act: 18.5%

Results for O=C(NNC(=O)c1cccs1)c1ccc(F)cc1 ?
ELG1 genotoxic: -13.6%; ELG1 repair inh: inconclusive; Rab9 promoter act: 4.6%; FLuc modulator: -8.0%; NPC1 promoter act: 14.3%

How did CN(C(=O)CSc1ncnc2sccc12)C1CCCCC1 do in these assays?
ELG1 genotoxic: inconclusive; ELG1 repair inh: inconclusive; Rab9 promoter act: 2.82µM*; FLuc modulator: 13.5µM*; NPC1 promoter act: inconclusive

Results for O=[N+]([O-])c1cc(CN2CCC(O)CC2)ccc1Cl ?
ELG1 genotoxic: -4.8%; ELG1 repair inh: 5.1%; Rab9 promoter act: -1.2%; FLuc modulator: -1.3%; SMN2 splice up: 4.4%; NPC1 promoter act: -4.6%
